According to PubChem BioAssay (EPA / NIEHS):
Several values for one entry are separate records, joined by “and”; a condition that tells them apart may be missing. Equal values may be shown once. Where a structure was tested more than once in an assay, its records may differ in their call. Activity calls are given as the source filed them. The calls were made as follows: active = hit-call score of the fitted dose curve at least 0.9, where 1 is the maximum; inactive = score below 0.9.

Assay: ATG_AP_1_CIS: Attagene CIS-FACTORIAL HepG2 Assay for human Activator Protein 1 (AP-1) (AID 2282931)
Conditions: HepG2 Attagene cis-factorial AP-1 reporter mRNA; actives raise or lower the signal
Outline: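 We transfected HepG2 cells transiently with a set of cis-regulated reporter transcription units, dosed them for 24 h, and quantified reporter mRNA via RT-PCR and capillary electrophoresis, scoring gain or loss of signal relative to DMSO.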

Compound	outcome	AC50
COc1cccc(C=O)c1	inactive	
COc1ccc(OC)c(C=O)c1	inactive	
COc1cc2c(cc1OC)[C@@]13CCN4CC5=CCO[C@H]6CC(=O)N2[C@H]1[C@H]6[C@H]5C[C@H]43	inactive	
ClC1=C(Cl)[C@]2(Cl)[C@@H]3[C@@H](Cl)[C@@H](Cl)C[C@@H]3[C@@]1(Cl)C2(Cl)Cl	inactive	
CC(C)(C)c1cc(O)ccc1O		66.7 µM (active)
O=C(O)C(F)(F)C(F)(F)C(F)(F)C(F)(F)C(F)(F)C(F)(F)F	inactive	
CC(C)(OO)c1ccccc1	inactive	
CCOP(=S)(OCC)Oc1ccc(S(C)=O)cc1 (centres undefined)	inactive	
C[C@]12CCC(=O)C[C@@H]1CC[C@@H]1[C@@H]2CC[C@]2(C)[C@@H](O)CC[C@@H]12	inactive	
CC(C)(C)CC(C)(C)c1ccc(O)cc1	inactive	19.4 µM (active)
CN(C)N=O	inactive	
CCN1CCC2(CC1)COc1cc3c(cc12)N(C(=O)c1ccc(-c2ccc(-c4nnc(C)o4)cc2C)cc1)CC3	inactive	
ClCC(Cl)CCl	inactive	
O=C1C2(Cl)C3(Cl)C4(Cl)C(Cl)(Cl)C5(Cl)C3(Cl)C1(Cl)C5(Cl)C24Cl (centres undefined)	inactive	3.57 µM (active) and 3.03 µM (active)
[O-][Cl+2]([O-])O	inactive	
O=C/C=C/c1ccccc1	inactive	
CCC(C)c1cccc(C(C)CC)c1O (centres undefined)	inactive	
CC(C)(c1ccc(OCC2CO2)cc1)c1ccc(OCC2CO2)cc1 (centres undefined)		53.9 µM (active)
COP(=S)(OC)Oc1cc(Cl)c(Cl)cc1Cl		41.8 µM (active)

Compound	outcome	AC50
O=C(c1ccccc1)C(Cl)Cl		53.4 µM (active)
C[C@@H]1C[C@@H]([C@H](O)CC2CC(=O)NC(=O)C2)C(=O)[C@@H](C)C1	inactive	24.1 µM (active) and 11.9 µM (active)
c1ccc(N=NNc2ccccc2)cc1		80 µM (active)
CC(C#N)CCC#N (centres undefined)	inactive	
C(=NC1CCCCC1)=NC1CCCCC1	inactive	
O=c1[nH]c(=O)[nH]c(=O)[nH]1	inactive	
Cl/C=C/Cl	inactive	
Cc1ccc(N)cc1Cl	inactive	
C[C@]12CC[C@H](O)CC1=CC[C@@H]1[C@@H]2CC[C@]2(C)C(=O)CC[C@@H]12	inactive	
CCCCCCCCc1ccc(O)cc1	inactive	18.7 µM (active)
CCSC(C)CC1CC(=O)C(C(CC)=NOC/C=C/Cl)=C(O)C1 (centres undefined)	inactive	
O=C(O)C(F)(F)C(F)(F)C(F)(F)C(F)(F)C(F)(F)C(F)(F)C(F)(F)C(F)(F)C(F)(F)C(F)(F)F	inactive	23.9 µM (active)
CC(C)c1cccc(C(C)C)c1O	inactive	
CC(C)c1ccc(CO)cc1	inactive	
CC1(C)Cc2cccc(O)c2O1	inactive	
CCOP(=O)(CN(CCO)CCO)OCC	inactive	
N#Cc1ccccn1	inactive	
COc1ccccc1OC	inactive	
Oc1cccc2cccnc12	inactive	24.8 µM (active)
